Reference: the supplement of paper PMC6555819

Experiments:
Test in all cases: PBM binding z-score (relative to random genomic background probes); higher = stronger binding; sequences stand for … in GC…GCGATTGACAGCGTAGAATGAAGG
[1] = system: FXR:RXRa (NR concentration 270 nM, RXRa partner concentration 90 nM)
How it was run: (§1)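 Antibodies against each partner of ligand-free nuclear receptor dimers (one per run) detected binding on custom Agilent 4×180K protein-binding microarrays after 1 h incubation. The double-stranded probes had 34-nt variable regions carrying direct-repeat seeds, single-nucleotide variants, half-site ablations and random human genomic background sequences. Binding z-scores, from regression-normalized fluorescence, use the random background probes as reference.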

[2] = system: LXRa:RXRa (NR concentration 270 nM, RXRa partner concentration 90 nM)
How it was run: as §1

[3] = system: LXRa homodimer (NR concentration 270 nM)
How it was run: as §1

[4] = system: LXRb:RXRa (NR concentration 270 nM, RXRa partner concentration 90 nM)
How it was run: as §1

[5] = system: LXRb homodimer (NR concentration 270 nM)
How it was run: as §1

[6] = system: PPARa:RXRa (NR concentration 270 nM, RXRa partner concentration 90 nM)
How it was run: as §1

[7] = system: PPARg:RXRa (NR concentration 180 nM, RXRa partner concentration 90 nM)
How it was run: as §1

[8] = system: PPARg:RXRa 270nM:90nM, anti-RXR (NR concentration 270 nM, RXRa partner concentration 90 nM)
How it was run: as §1

[9] = system: PPARg:RXRa 30nM:10nM, anti-RXR (NR concentration 30 nM, RXRa partner concentration 10 nM)
How it was run: as §1

[10] = system: PPARg:RXRa 90nM:30nM, anti-RXR (NR concentration 90 nM, RXRa partner concentration 30 nM)
How it was run: as §1

[11] = system: PPARg:RXRa DBDmut IVT, anti-RXR (DBD mutation: RXRa K156A/R161A, NR concentration 270 nM, RXRa partner concentration 90 nM)
How it was run: as §1

[12] = system: PPARg:RXRa IVT, anti-PPARg (NR concentration 270 nM, RXRa partner concentration 90 nM)
How it was run: as §1

[13] = system: PPARg DBDmut:RXRa IVT, anti-PPARg (DBD mutation: PPARg1 K132A/R137A, NR concentration 270 nM, RXRa partner concentration 90 nM)
How it was run: as §1

[14] = system: PPARg DBDmut IVT, anti-PPARg (DBD mutation: PPARg1 K132A/R137A, NR concentration 270 nM)
How it was run: as §1

[15] = system: PPARg homodimer (NR concentration 180 nM)
How it was run: as §1

[16] = system: PXR:RXRa (NR concentration 270 nM, RXRa partner concentration 90 nM)
How it was run: as §1

[17] = system: PXR homodimer (NR concentration 270 nM)
How it was run: as §1

[18] = system: RARa:RXR (NR concentration 270 nM, RXRa partner concentration 90 nM)
How it was run: as §1

[19] = system: RARa homodimer (NR concentration 270 nM)
How it was run: as §1

[20] = system: RARb:RXRa (NR concentration 270 nM, RXRa partner concentration 90 nM)
How it was run: as §1

Sequence	PBM binding z-score [1]	PBM binding z-score [2]	PBM binding z-score [3]	PBM binding z-score [4]	PBM binding z-score [5]	PBM binding z-score [6]	PBM binding z-score [7]	PBM binding z-score [8]	PBM binding z-score [9]	PBM binding z-score [10]	PBM binding z-score [11]	PBM binding z-score [12]	PBM binding z-score [13]	PBM binding z-score [14]	PBM binding z-score [15]	PBM binding z-score [16]	PBM binding z-score [17]	PBM binding z-score [18]	PBM binding z-score [19]	PBM binding z-score [20]
CCTCGGAGGACAACAGGAGGTTAGAGCTGCCAGA	-0.155	-0.0847	-0.064	-0.556	-0.957	-0.226	0.177	-0.821	-0.597	-0.982	-0.279	-0.491	-1.7	-1.73	-0.214	-0.222	-0.363	-0.127	-0.352	1.32
TCTTGTAGATCAACAGGAGGTTAAGTAAGATCGA	0.451	1.3	0.363	1.17	-0.23	1.52	-0.0593	1.22	2.44	1.51	1.56	0.854	0.235	0.997	-0.29	0.916	-0.272	1.46	0.0899	0.659
ATCTCTAGGTAGAAGTTCAGTGAATCCCGAGGAT	0.0471	0.223	0.0969	0.0752	0.257	2.6	4.33	5.62	4.14	5.52	0.0712	1.23	0.95	0.43	0.271	0.947	1	0.436	0.785	1.07
CCTTTCGGGTCACTGACAGGTTATAGCATTTGGA	5.71	4.35	0.279	3.33	0.0515	5.09	3.95	4.25	1.43	3.06	3.4	3.43	0.931	0.0693	2.97	3.79	0.121	4.74	0.858	4.04
GGAACGAGGGCATTCGAGTTGATACCATGGCGAT	0.529	1.7	-0.438	0.458	-0.357	1.44	1.06	0.855	-0.156	0.405	3.16	2.33	1.32	-0.701	0.6	4.1	1.75	2.07	-0.391	1.93
GCTATTAGTTGAAAGGGCACCCGAATGATTCTCG	0.43	0.387	0.235	0.554	-0.128	2.14	2.65	4.3	2.41	3.99	0.791	0.951	-0.101	0.368	1.05	0.72	0.405	1.28	0.468	1.72
CCGAGTAGGTTATGGGGTATTCAGGCAACGGTGA	0.497	0.701	0.47	1.09	0.945	1.81	2.56	3.45	0.984	2.68	3.61	3.4	-0.421	-0.159	1.48	0.386	0.458	0.453	1.06	0.8
CCTACTGGGCCAAAAAGGTCGTTGATGCCGATAA	0.402	0.901	0.0143	1.24	-0.786	2.45	1.08	1.81	0.344	1.24	3.16	2.91	-0.0977	-1.31	0.923	1.69	0.426	1.77	0.0186	1.48
CGTCCAAGGTCAATGCTAGGTCAGTGATAGCATT	6.64	5.38	2.71	4.07	0.685	5.03	4.12	4.4	1.74	3.05	3.49	4.23	0.259	0.244	6.16	5.12	2	6.2	2.14	5.21
GGAGCGAGGGCAAAGTTGATAGCATCTGTCGACG	0.977	0.574	-0.435	0.182	-0.792	2.54	3.16	4.11	2.37	3.6	0.739	1.35	-0.304	-0.838	-0.183	0.839	-0.0464	1.21	-0.259	2.14
GCTGCTAGGTCAGGTTGGTCAGGTAACGGGTACG	1.37	0.789	-0.109	0.63	0.124	1.5	0.626	0.972	-0.553	0.573	2.86	2.24	-0.63	-0.722	0.641	0.475	-0.529	0.834	-0.052	3.15
ACTCTTAGTTGACTTAGGGCAACCGATACGACGC	0.556	0.443	0.285	0.398	0.941	0.448	0.905	0.0993	0.38	0.299	0.723	0.491	1.1	1.39	0.782	0.578	0.291	0.777	0.704	1.04
ATCGAAAGGTCGTGAGGTGAGTATCCAGAAAGGC	5.07	4.11	0.195	3.04	0.388	4.97	4.11	4.31	1.14	2.9	0.293	2.48	1.2	1.27	1.41	3.13	0.135	4.25	0.545	3.93
TTACCAAGGTGGAAGGTCGTTGATGCACGCCTTG	0.529	0.656	-0.194	0.41	-0.809	2.03	2.43	4.41	1.94	4.21	-0.302	1.09	-0.236	-1.11	0.535	0.751	-0.0879	1.26	-0.0243	0.885
TATAGAGGGTCAAAGGCCAGAGTACGAATGTCGA	6.65	4.84	0.902	3.76	1.49	5.82	8.05	6.87	5.22	7.09	2.58	4.43	0.901	0.741	2.2	3.62	0.282	5.1	1.12	4.11
